Experiment [1] has as its system Molm13. Description: cell viability relative to DMSO control (bortezomib = 0%); higher = less growth inhibition. The settings on record: 10 nM; 72 h. The procedure, abridged:
(§1)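 In duplicate runs, a library of 679 approved and investigational compounds in 384-well plates received acute myeloid leukemia cells at 1000 cells per well in 50 µL, with each compound at a single 10 nM dose for 72 h. CellTiter-Glo luminescence, read on an EnVision reader, served as the viability measure. Each plate was normalized by linear regression between DMSO-treated cells (100%) and positive-control-treated cells (0%).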

Experiment [2] concerns Mv4-11. The experiment is described as above. As to conditions: 10 nM; 72 h. The essentials: as §1

“And” between values parts separate entries of the source, which are not always exact repeats. Equal values may be shown once. Where a name gives a salt, the structure may show the parent alone. ± gives the standard deviation of the averaged measurements.

For `Cc1ccc(F)c(NC(=O)Nc2ccc(-c3cccc4[nH]nc(N)c34)cc2)c1` [Linifanib (ABT-869)], the values for the cell viability in experiment [1] and in experiment [2] were 61.8 ± 4% and 73.9 ± 13%, respectively.

With `O=C(Nc1ccccc1C(=O)NC1CCCCNC1=O)c1cc2ccccc2s1` (centres undefined), the cell viability in experiment [1] turned out to be 98.3 ± 4.7%; in experiment [2] it was 103 ± 1.5%.

With `Cc1ccc(-c2csc3ncnc(SCCC(=O)O)c23)cc1`, the cell viability in experiment [1] was 108 ± 3.3%; in experiment [2], 117 ± 10%.

With `CC(C)(C)n1nc(-c2cccc3ccccc23)c2c(N)ncnc21`, the cell viability in experiment [1] worked out at 95.9 ± 9.6%; in experiment [2], 110 ± 10%.

With `C[C@@H](Oc1ccc2[nH]nc(/C=C/c3cnn(CCO)c3)c2c1)c1c(Cl)cncc1Cl`, the cell viability in experiment [1] came out at 97.5 ± 12%; in experiment [2], 105 ± 3.5%.

For `Cn1cnc(N)c2ncnc1-2` [3-Methyladenine (3-MA)], the cell viability in experiment [1] worked out at 98.3 ± 1.7%; in experiment [2], 77.5 ± 24%.

Turning to `CN1C/C=C/CCOc2cccc(c2)-c2ccnc(n2)Nc2cccc(c2)C1`, the cell viability in experiment [1] worked out at 86.77 ± 0.29%; in experiment [2] it was 102 ± 22%.

As to `Cc1c(Cn2c(C)nc3c(C(=O)O)cc(N4CCOCC4)cc32)cccc1C(F)(F)F`, the cell viability in experiment [1] was 102 ± 5.3%; in experiment [2], 110 ± 17%.

`CN(C)S(=O)(=O)c1ccc2c(c1)/C(=C/c1cc3c([nH]1)CCCC3)C(=O)N2`: the cell viability came out at 113 ± 3.4% in experiment [1] and 109 ± 1.4% in experiment [2].

As for `COCCOc1cnc2ccn([C@H](C)c3nnc4c(F)cc(-c5cnn(C)c5)cn34)c(=O)c2c1`, the figures for the cell viability in experiment [1] and in experiment [2] were 104 ± 13% and 115 ± 1.6%, respectively.

With `CC(C)=CCC[C@](C)(O[C@@H]1O[C@H](CO[C@@H]2O[C@H](CO)[C@@H](O)[C@H](O)[C@H]2O)[C@@H](O)[C@H](O)[C@H]1O)[C@H]1CC[C@]2(C)[C@@H]1[C@H](O)C[C@@H]1[C@@]3(C)CC[C@H](O[C@@H]4O[C@H](CO)[C@@H](O)[C@H](O)[C@H]4O)C(C)(C)[C@@H]3CC[C@]12C` [Gypenoside XVII], the values for the cell viability in experiment [1] and in experiment [2] were 95.8 ± 9.3% and 102 ± 7%, respectively.

For `CCc1cc2c(=O)c(-c3nc4ccccc4s3)coc2c(CN2CCCCC2)c1O`, the cell viability in experiment [1] turned out to be 129 ± 34%; in experiment [2], 123 ± 5.4%.

Consider `C[C@@H](N)[C@H]1CC[C@H](C(=O)Nc2ccncc2)CC1`, for which the cell viability is 93.8% and 107% in experiment [1]; 100% and 112% in experiment [2].

Regarding `COc1ccc(C=C(C#N)c2cccnc2)cc1OC`, the figures for the cell viability in experiment [1] and in experiment [2] were 100 ± 14% and 103 ± 0.99%, respectively.

With `C=CCc1ccc(O)c(-c2ccc(O)c(CC=C)c2)c1` [Honokiol], the cell viability in experiment [1] turned out to be 105 ± 5.5%; in experiment [2], 112 ± 14%.

As for `Nc1ncnc2c1ncn2C1OC(COP(=O)(O)O)C(O)C1O` (centres undefined) [Adenosine 5'-monophosphate monohydrate], the cell viability in experiment [1] was determined as 102 ± 34%; in experiment [2], 97.2 ± 0.99%.

For the compound `Cn1cc(C2=C(c3cccc(N)c3)C(=O)NC2=O)c2ccccc21`, the cell viability in experiment [1] worked out at 114.2 ± 0.55%; in experiment [2], 113 ± 3.2%.

Regarding `O=S(=O)(NCCNC/C=C/c1ccc(Br)cc1)c1cccc2cnccc12` [H-89 (hydrochloride)], the cell viability in experiment [1] worked out at 114 ± 19%; in experiment [2], 109 ± 5.8%.

`COc1cc2c(Nc3ccc(NC(=O)c4ccccc4)cc3)ncnc2cc1OCCCN1CCOCC1`: the values for the cell viability in experiment [1] and in experiment [2] were 87.8 ± 50% and 120 ± 19%, respectively.

On to `Oc1ccc(Nc2nc(-c3ccc(Cl)cc3)cs2)cc1`, for which the cell viability in experiment [1] worked out at 99.73 ± 0.67%; in experiment [2], 105.24 ± 0.067%.

For `CN1C(=O)C(Cc2c[nH]c3ccccc23)NC1=S` (centres undefined) [Necrostatin-1], the cell viability in experiment [1] was determined as 106 ± 9.9%; in experiment [2], 93.4 ± 10%.

For the compound `FC(F)(F)c1ccc(CNc2ccc(Cc3c[nH]c4ncccc34)cn2)cc1`, the cell viability in experiment [1] stood at 76.9 ± 16%; in experiment [2], 110 ± 3.2%.

As to `Cc1ccc(Nc2nccc(N(C)c3ccc4c(C)n(C)nc4c3)n2)cc1S(N)(=O)=O` [Pazopanib], the cell viability in experiment [1] is 101 ± 36%; in experiment [2], 104 ± 4.1%.

Consider `CN(C)CCOc1ccc(-c2nc(-c3ccncc3)c(-c3ccc4c(c3)CC/C4=N\O)[nH]2)cc1`, for which the cell viability in experiment [1] came out at 103 ± 23%; in experiment [2], 101 ± 4%.

On to `CC#CC(=O)Nc1ccc2ncnc(Nc3cccc(Br)c3)c2c1`, for which the cell viability came out at 99.9 ± 3.4% in experiment [1] and 98.9 ± 4.2% in experiment [2].

On to `COc1cc2ncnc(Nc3ccc(O)c(Br)c3)c2cc1OC`, for which the cell viability in experiment [1] was found to be 95.4 ± 24%; in experiment [2], 112 ± 14%.

Consider `O=C(O)c1ccc(-c2c[nH]c3ncc(-c4ccccc4)cc23)cc1C1CCCC1`, for which the figures for the cell viability in experiment [1] and in experiment [2] were 107 ± 1.1% and 96 ± 2.7%, respectively.

With `O=C1NCCc2[nH]c(-c3ccncc3)cc21`, the cell viability came to 115 ± 14% in experiment [1] and 115 ± 6.7% in experiment [2].

Regarding `COc1ccc(CNC(=O)Nc2ncc([N+](=O)[O-])s2)cc1`, the cell viability in experiment [1] was found to be 107 ± 7.3%; in experiment [2], 114 ± 15%.

In the case of `Cn1sc(=O)n(Cc2ccccc2)c1=O`, the results for the cell viability in experiment [1] and in experiment [2] were 90.9 ± 6.1% and 108 ± 21%, respectively.

For the compound `COc1cc(N2CCC(N)CC2)ccc1Nc1ncc(Cl)c(-c2c[nH]c3ccccc23)n1`, the cell viability amounted to 86 ± 2.5% in experiment [1] and 93.3 ± 5.9% in experiment [2].

Regarding `O=C1NC(=O)C(c2cnc3ccccn23)=C1c1cn2c3c(cc(F)cc13)CN(C(=O)N1CCCCC1)CC2`, the cell viability in experiment [1] came out at 125 ± 6.1%; in experiment [2], 89.9 ± 4.6%.

Regarding `CCS(=O)(=O)c1cccc(-c2cc(C(=O)NC3CCN(C)CC3)c(C)c3[nH]c4ncc(C)cc4c23)c1`, the results for the cell viability in experiment [1] and in experiment [2] were 75.1 ± 5.3% and 90.6 ± 3.5%, respectively.

`COC(=O)c1ccc2c(c1)NC(=O)/C2=C(\Nc1ccc(N(C)C(=O)CN2CCN(C)CC2)cc1)c1ccccc1` [Nintedanib (BIBF 1120)]: the cell viability in experiment [1] amounted to 83.62 ± 0.69%; in experiment [2], 113 ± 5.7%.

As to `COc1cc(Nc2ncc3c(n2)-c2ccc(Cl)cc2C(c2c(F)cccc2OC)=NC3)ccc1C(=O)O` [MLN8237(Alisertib)], the figures for the cell viability in experiment [1] and in experiment [2] were 99.5 ± 6.3% and 114 ± 4.2%, respectively.

Regarding `Cc1cc2sc(NC(=O)Cc3ccccc3)nc2cc1Cl`, the cell viability amounted to 116 ± 19% in experiment [1] and 119 ± 4.2% in experiment [2].

As to `Cc1ccc(S(=O)(=O)NC(=O)NN2CC3CCCC3C2)cc1` (centres undefined) [Gliclazide], the cell viability in experiment [1] amounted to 98.5 ± 5.5%; in experiment [2] it was 113 ± 6.1%.

(Values after the supplement of paper PMC8699584.)
